# Jurkat NFkB inh: lowers PMA/ionomycin-induced NF-kB signal in Jurkat cells | actives 0.53% (n = 330,000) | AID 435003 | inhibition, % at 4 µM | PMA/ionomycin-induced NF-kB luciferase reporter, luminescence; in the data active = inhibition above about 50%
# Mdm2-MdmX inh: human Mdm2/MdmX binding inhibition; inhibition, % at 8 µM; O15151+Q00987; SaOS-2 split-luciferase Mdm2/MdmX complementation, luminescence; actives 3% (n = 330,000); AID 485346;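 active = inhibition of at least 50% at 8 µM in the primary screen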
# Gli-Sufu block: blocks Gli-Sufu signaling in a luciferase reporter; actives 0.74% (n = 340,000); AID 588413; inhibition, % at 5 µM; Sufu-KO-LIGHT fibroblasts, Gli luciferase reporter luminescence;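 active = inhibition above about 55%, limit read from the data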;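 also: 0% = DMSO-treated cells and 100% = wells with medium but no cells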
# Beta apoptosis: blocks beta cell apoptosis; protection from apoptosis, % (concentration not given with the values); AID 435005; INS-1E cytokine-induced death, ATP luminescence, 48 h; percent of positive-control rescue, neutral wells zero; actives 0.8% (n = 300,000);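 active = Every replicate reaches about 75%, or at least half do and their mean reaches it too, limit read from the data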;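 also: 0% = cytokine-treated negative control wells and 100% = positive control rescue; higher means more ATP so stronger rescue from cytokine killing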
# 697 NFkB inh: inhibitors of the PMA/ionomycin-induced NF-kB reporter in 697 B cells; AID 435022; inhibition, % at 4 µM; 697 B-cell NF-kB luciferase reporter, 16 h; actives 0.33% (n = 330,000); in the data active = inhibition above about 35%
# Gli-Sufu confirm: confirmation of Gli-SUFU pathway antagonists; actives 40% (n = 2,500); Sufu-KO-LIGHT cells, Gli luciferase reporter, luminescence; inhibition, % at 5 µM; shares compounds with Gli-Sufu block; AID 602428;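 active = mean inhibition at 5 µM reaching about 45%, limit read from the data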;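 also: plate controls were DMSO-treated cells for no effect and wells lacking cells for full effect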
# SufuKO cytotox: cytotoxicity counter-screen for Gli-SUFU antagonists; shares compounds with Gli-Sufu block; Sufu-KO-LIGHT cells cytotoxicity, ATP luminescence; cytotoxicity, % at 5 µM; actives 32% (n = 2,500); AID 651994;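 active = mean cytotoxicity at 5 µM above about 25%, limit read from the data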;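 also: cells exposed to compound overnight for roughly 16 to 18 hours; plate controls were DMSO wells with cells for no effect and medium without cells for full effect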
# Wnt3a cs: inhibits Wnt3a reporter, counter-screen for Gli-SUFU antagonists. inhibition, % at 6.25 µM. shares compounds with Gli-Sufu block. Wnt-LIGHT cells, Wnt3a-driven luciferase reporter, luminescence. actives 20% (n = 2,500);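 active = mean inhibition above about 25%, limit read from the data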
# * = called active by the depositor; nt = not tested or not shown. Shown are actives, neighbours in structure and some others; about 4% of the full set was active somewhere.
SMILES,Jurkat NFkB inh,Mdm2-MdmX inh,Gli-Sufu block,Beta apoptosis,697 NFkB inh,Gli-Sufu confirm,SufuKO cytotox,Wnt3a cs
CCCCC(=O)Nc1nc(C)c(-c2csc(Nc3cc(OC)ccc3OC)n2)s1,1,39,95*,3,-8,33,25,17
O=C(Cn1cnc2ccccc21)Nc1cccc(S(=O)(=O)N2CCCC2)c1,28,-12,54,16,-1,53*,14,17
CCOCCCn1c(SCC(=O)Nc2ccccc2)nc2ccccc2c1=O,1,-21,26,0,-1,nt,nt,nt
CCC(C(=O)NCCC(C)C)n1ccc2cc(S(=O)(=O)N3CCCCC3)ccc21 (centres undefined),17,26,67*,nt,-35,45,23,-9
COc1ccc(CCNC(=O)c2ccc(CN3CCC(Cc4ccccc4)CC3)cc2)cc1,30,23,18,-3,-34,nt,nt,nt
CCc1nnc(NC(=O)C2Cc3ccccc3CN2S(=O)(=O)CC)s1 (centres undefined),-26,20,0,-3,10,nt,nt,nt
O=C(c1cccc(S(=O)(=O)N2CCN(c3ccccc3)CC2)c1)N1CCCC(C(F)(F)F)C1 (centres undefined),20,22,55,34,-38,57*,15,-5
Cc1cccc(C(=O)OC(C)C(=O)Nc2ccc(S(=O)(=O)Nc3ncccn3)cc2)c1C (centres undefined),-19,-14,8,-3,-25,nt,nt,nt
O=C(Oc1ccccc1N1C(=O)C2CC=CCC2C1=O)c1ccc(Br)cc1 (centres undefined),-3,-34,52,-5,-15,17,11,-16
COc1ccc(-n2ncc3c(NCc4ccco4)ncnc32)cc1,-96,-105,-60,-5,-91,nt,nt,nt
Cc1ccccc1C1NC(c2ccccc2C)C([N+](=O)[O-])C(C)(C)C1[N+](=O)[O-] (centres undefined),10,35,54,-2,-9,17,11,-16
Cc1ccc(C(C)C)c(OCCn2c(=O)oc3ccccc32)c1,13,-4,96*,8,6,20,-4,4
CC(=O)N1CCC(C(=O)N2CCN(S(=O)(=O)c3ccc(Cl)s3)CC2)CC1,-9,-9,97*,-6,-4,15,22,11
O=C(Cn1ncc2ccccc21)N1CCN(c2cccc(C(F)(F)F)c2)CC1,-5,25,56*,3,15,15,0,-43
CCc1c(C)nc(SCC(=O)c2cccs2)c(C#N)c1C,-120,-102,-72,6,-128,nt,nt,nt
CN(CC(=O)Nc1ccccc1C(F)(F)F)C(=O)c1ccc(-c2ccc(Cl)cc2)o1,-8,17,6,-2,-6,nt,nt,nt
O=C(Nc1cccnc1)c1cccc(-c2cc3ccccc3oc2=O)c1,3,-2,-50,6,-71,nt,nt,nt
CC1(C)CC(=O)C2=C(C1)Nc1ccccc1NC2c1cccs1 (centres undefined),-7,10,58*,-3,13,21,8,-1
COc1cccc(O)c1CN1CCC(C(=O)Nc2ccc(Oc3cccnc3)cc2)CC1,-6,12,51,2,-20,35,5,4
CCCCCCN(C(=O)CCCCCN1C(=O)NC(c2ccc(-c3ccccc3)cc2)C(C(=O)OCc2ccccc2)=C1C)C(C)C(=O)NCCCC (centres undefined),-5,19,nt,8,1,nt,nt,nt
CCOC(=O)N1CCC(N(CCOC)C(=O)Nc2ccc(CC)cc2)CC1,-1,7,0,0,-3,nt,nt,nt
Cc1cc(C[n+]2cc(Cl)ccc2N)c2ncccc2c1,23,32,48,2,-3,nt,nt,nt
CCCCCn1c(CN2CCN(c3cc(Cl)ccc3C)CC2)nc2c1c(=O)[nH]c(=O)n2C,13,49,54,10,-9,26,23,-29
Cc1ccc(S(=O)(=O)Nc2ccc(-n3c(C)nc4ccccc4c3=O)cc2)cc1,-6,26,82*,nt,-17,20,21,-10
CC(Sc1nc2ccccc2c(=O)n1C)C(=O)NC1CCCCC1C (centres undefined),12,9,59*,25,-40,55*,21,7
SMILES,Jurkat NFkB inh,Mdm2-MdmX inh,Gli-Sufu block,Beta apoptosis,697 NFkB inh,Gli-Sufu confirm,SufuKO cytotox,Wnt3a cs
O=C1C(Cl)=C(N2CCCCC2)C(=O)N1c1ccccc1Cl,-5,-14,60*,-5,4,20,19,1
NC(=O)c1ncn([C@@H]2O[C@H](CNCc3cccn3-c3ccncc3)[C@@H](O)[C@H]2O)n1,nt,nt,-15,nt,nt,nt,nt,nt
COc1ccc(-c2noc(=O)n2Cc2ccccc2F)cc1,4,40,1,-4,10,nt,nt,nt
CCN(CC)c1ccc(/C=N/NC(=S)NC)c(O)c1,-40,22,84*,67,-19,25,21,-99
CC(=O)NC(CCS(C)(=O)=O)C(=O)Nc1cc(C)ccc1C (centres undefined),7,-4,54,-10,11,10,7,-11
CCN(Cc1ccncc1)C(=O)c1cccc(S(=O)(=O)N2CCCCC2)c1,7,-6,95*,0,1,20,11,-17
CNC(=O)c1ccccc1NC(=O)C1CC(=O)N(c2ccc(OC)cc2)C1 (centres undefined),17,22,-6,-5,11,nt,nt,nt
O=C(CCNC(=O)c1ccccc1)OCC(=O)c1ccccc1,-6,26,-2,-6,11,nt,nt,nt
O=C(CCCN1C(=O)/C(=C/c2ccccc2Cl)SC1=S)N1CCOCC1,3,47,-4,-46,-1,nt,nt,nt
COc1ccccc1NC(=O)Nc1ccc(Cc2ccncc2)cc1,-1,-20,50,-5,0,15,7,-38
COc1ccc(CNC(=O)CCCn2ccc3cc(S(=O)(=O)N4CCCC4)ccc32)cc1,44,46,59*,8,-17,8,27*,-97
Cc1nc2ccc(S(=O)(=O)NCC(=O)NCCN3CCCCCC3)cc2s1,0,17,83*,-3,14,22,5,1
COc1ccc(CN(CC2CCCO2)C(=O)c2cc3sccc3n2C)c(OC)c1 (centres undefined),-3,16,7,-1,-9,nt,nt,nt
COc1cccc(C(=O)OCC(=O)c2c(N)n(C)c(=O)n(C)c2=O)c1,-4,21,0,-3,13,nt,nt,nt
O=C(C[C@@H]1C/C=C\C[C@H](NC(=O)OCC2c3ccccc3-c3ccccc32)C(=O)O[C@H](c2ccccc2)CNC1=O)NCCO,1,-6,54,8,-11,59*,34*,-71
O=C(c1ccc([N+](=O)[O-])cc1)N(Cc1ccc(Cl)cc1)N1C(=O)CCCC1=O,1,-1,78*,-2,11,90*,71*,10

# High-throughput results as filed in PubChem.
